The results in this text go back to article PMC5700166.

In one assay the target is GST-Hu-p50 (Homo sapiens, UniProt P19838 7-356). Put plainly: protein-binding microarray (PBM); PBM: ~300 nM protein, 6 mM HEPES pH 7.8, 80 mM KCl, 0.5 mM EDTA, 0.5 mM EGTA, 6% glycerol, 35 ng/ul poly-dIdC, 1% milk, 1 h, room temperature; Ap Aiptasia and Nv Nematostella (sea anemones) / Co Capsaspora / Aq Amphimedon (sponge) / Dm Drosophila / Hu human; RHD is the Rel homology domain; high values mean tight binding. Conditions: dsDNA, one strand shown.
Assay [1] deals with T1, GST-Nv-NF-kB (Ser allele) (Nematostella vectensis, UniProt A7UNT2 2-411).
T1 sequence: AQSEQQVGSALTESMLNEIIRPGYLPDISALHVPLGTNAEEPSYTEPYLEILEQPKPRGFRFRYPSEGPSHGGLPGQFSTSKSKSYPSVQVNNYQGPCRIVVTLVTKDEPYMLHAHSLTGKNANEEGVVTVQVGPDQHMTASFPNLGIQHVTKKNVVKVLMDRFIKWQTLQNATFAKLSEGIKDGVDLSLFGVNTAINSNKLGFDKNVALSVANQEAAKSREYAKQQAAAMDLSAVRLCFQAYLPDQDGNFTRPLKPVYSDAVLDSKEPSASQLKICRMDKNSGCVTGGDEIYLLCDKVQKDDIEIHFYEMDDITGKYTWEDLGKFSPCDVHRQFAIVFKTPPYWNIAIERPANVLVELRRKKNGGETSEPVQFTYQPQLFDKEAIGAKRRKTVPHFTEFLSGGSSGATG
The description is as above. The note with it: dsDNA, one strand shown.

GST-Hu-p50, sequence (P19838 7-356): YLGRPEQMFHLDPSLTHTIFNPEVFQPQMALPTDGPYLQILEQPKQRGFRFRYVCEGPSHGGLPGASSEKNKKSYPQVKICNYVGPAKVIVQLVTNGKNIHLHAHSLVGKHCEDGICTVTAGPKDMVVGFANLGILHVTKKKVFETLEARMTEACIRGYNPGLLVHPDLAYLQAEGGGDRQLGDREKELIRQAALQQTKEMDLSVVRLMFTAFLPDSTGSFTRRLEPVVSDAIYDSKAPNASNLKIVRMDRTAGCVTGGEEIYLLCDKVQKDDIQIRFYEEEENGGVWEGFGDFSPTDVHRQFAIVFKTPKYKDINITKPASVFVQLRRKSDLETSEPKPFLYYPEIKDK

“CCGATTAACATCAATTTATCCCCTGATGTTAATCGGGTCTTGATTCGCTTGACGCTGCTG” returned a binding signal with GST-Hu-p50 of 4.37 z-score.

Turning to “CCGATTAACATCATACAAGGGAGTGATGTTAATCGGGTCTTGATTCGCTTGACGCTGCTG”, the binding signal with GST-Hu-p50 was found to be 1.09 z-score.

In turn, “CCGATTAACATCACCGTTTTCCCTGATGTTAATCGGGTCTTGATTCGCTTGACGCTGCTG” displayed a binding signal with GST-Hu-p50 of 3.18 z-score.

On to “CCGATTAACATCAATTTTTTCCCTGATGTTAATCGGGTCTTGATTCGCTTGACGCTGCTG”, for which the binding signal with GST-Hu-p50 came to 4.43 z-score.

On to “CCGATTAACATCACCCGAGTGCGTGATGTTAATCGGGTCTTGATTCGCTTGACGCTGCTG”, for which the binding signal with GST-Hu-p50 was found to be 1.1 z-score.

Sequence “CCGATTAACATCAGGAACACCCCTGATGTTAATCGGGTCTTGATTCGCTTGACGCTGCTG” had a binding signal with GST-Hu-p50 of 2.26 z-score.

Regarding “CCGATTAACATCAAATAATTCCCTGATGTTAATCGGGTCTTGATTCGCTTGACGCTGCTG”, in the assay with GST-Hu-p50, the binding signal was determined as 5.03 z-score.

Consider “CCGATTAACATCATCTTTTTACTTGATGTTAATCGGGTCTTGATTCGCTTGACGCTGCTG”, for which the binding signal in the assay with GST-Hu-p50 was found to be 1.01 z-score.

“CCGATTAACATCAGGGAGACCCCTGATGTTAATCGGGTCTTGATTCGCTTGACGCTGCTG” showed a binding signal with GST-Hu-p50 of 3.48 z-score.

As to “CCGATTAACATCACTTTTTTCCCTGATGTTAATCGGGTCTTGATTCGCTTGACGCTGCTG”, the binding signal with GST-Hu-p50 stood at 3.53 z-score.

In the assay with GST-Hu-p50, “CCGATTAACATCAAGGGCTTCCCTGATGTTAATCGGGTCTTGATTCGCTTGACGCTGCTG” yielded a binding signal of 1.06 z-score.

As for “CCGATTAACATCACCCAAAGTTTTGATGTTAATCGGGTCTTGATTCGCTTGACGCTGCTG”, the binding signal with GST-Hu-p50 was found to be 1.11 z-score.

In the case of “CCGATTAACATCAGCATTTTCCCTGATGTTAATCGGGTCTTGATTCGCTTGACGCTGCTG”, the binding signal with GST-Hu-p50 came out at 3.25 z-score.

“CCGATTAACATCACGGCAATCCCTGATGTTAATCGGGTCTTGATTCGCTTGACGCTGCTG”: the binding signal in the assay with GST-Hu-p50 turned out to be 1.12 z-score.

In the case of “CCGATTAACATCAGGACAATCCCTGATGTTAATCGGGTCTTGATTCGCTTGACGCTGCTG”, in the assay with GST-Hu-p50, the binding signal is 1.84 z-score.

“CCGATTAACATCAGGGAAAAACCTGATGTTAATCGGGTCTTGATTCGCTTGACGCTGCTG” showed a binding signal in the assay with GST-Hu-p50 of 4.95 z-score.

For the sequence “CCGATTAACATCAGGAAAAAACCTGATGTTAATCGGGTCTTGATTCGCTTGACGCTGCTG”, in the assay with GST-Hu-p50, the binding signal was 2.63 z-score.

“CCGATTAACATCAACGGTGGAAATGATGTTAATCGGGTCTTGATTCGCTTGACGCTGCTG”: the binding signal in the assay with GST-Hu-p50 is 1.15 z-score.

As for “CCGATTAACATCACAGGAATTTCTGATGTTAATCGGGTCTTGATTCGCTTGACGCTGCTG”, in the assay with GST-Hu-p50, the binding signal is 1.08 z-score.

In the case of “CCGATTAACATCAGTAGTGGGGCTGATGTTAATCGGGTCTTGATTCGCTTGACGCTGCTG”, the binding signal in the assay with GST-Hu-p50 turned out to be 1.09 z-score.

As for “CCGATTAACATCAGGAAATTTCATGATGTTAATCGGGTCTTGATTCGCTTGACGCTGCTG”, the binding signal with GST-Hu-p50 came out at 1.06 z-score.

In turn, “CCGATTAACATCAAAAAATTACCTGATGTTAATCGGGTCTTGATTCGCTTGACGCTGCTG” had a binding signal with GST-Hu-p50 of 4.27 z-score.

Take “CCGATTAACATCAATAAAATTCCTGATGTTAATCGGGTCTTGATTCGCTTGACGCTGCTG”: the binding signal with GST-Hu-p50 was 1.02 z-score.

Consider “CCGATTAACATCACGGGTTTCCCTGATGTTAATCGGGTCTTGATTCGCTTGACGCTGCTG”, for which the binding signal in assay [1] was 4.88 z-score; with GST-Hu-p50, 3.17 z-score.

On to “CCGATTAACATCACTTTACCCCCTGATGTTAATCGGGTCTTGATTCGCTTGACGCTGCTG”, for which the figures for the binding signal (in assay [1]; in the assay with GST-Hu-p50) were 4.4 z-score and 3.42 z-score, respectively.
